# An excerpt weighted towards active compounds, which were near 2.4% of everything screened.
# D2 PAM-1 = HTS Assay for Positive Allosteric Modulators of the Human D2 Dopamine Receptor: Primary Screen for Potentiators; HEK293 T-REx D2, calcium flux, EC20 dopamine potentiation; AID 485347, 2010; 340,000 tested, 0.34% active; potentiation, % at 10 µM; D(2) dopamine receptor (Homo sapiens), P14416;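 active means potentiation over 3 SD above the plate norm, cut at about 30% in these data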; further: 0% is about no effect
# Target sequence (P14416 whole entry, looked up): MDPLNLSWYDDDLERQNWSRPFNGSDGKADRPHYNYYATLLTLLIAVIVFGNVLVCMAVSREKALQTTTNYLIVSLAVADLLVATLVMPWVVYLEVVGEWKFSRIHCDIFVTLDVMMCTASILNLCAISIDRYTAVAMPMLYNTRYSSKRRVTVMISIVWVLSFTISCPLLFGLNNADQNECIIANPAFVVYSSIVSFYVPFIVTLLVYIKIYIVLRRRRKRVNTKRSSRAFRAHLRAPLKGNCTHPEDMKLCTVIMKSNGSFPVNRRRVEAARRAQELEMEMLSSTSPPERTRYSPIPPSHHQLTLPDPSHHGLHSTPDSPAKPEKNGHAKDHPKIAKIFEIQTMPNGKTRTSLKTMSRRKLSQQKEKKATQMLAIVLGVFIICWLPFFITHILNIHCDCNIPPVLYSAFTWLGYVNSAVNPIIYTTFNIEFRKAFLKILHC
#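 Tetracycline-induced HEK293 T-REx cells force-coupled to calcium signalling expressed D2; compounds were pin-added after a 10 s baseline, read kinetically 180 s, then an EC20 dopamine challenge followed with a further 180 s calcium read.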
# D2 antagonist = HTS Assay for Allosteric Antagonists of the Human D2 Dopamine Receptor: Primary Screen for Antagonists. D(2) dopamine receptor (Homo sapiens), P14416. HEK293 TREx D2 cells, calcium flux, dopamine EC80. inhibition, % at 10 µM. 340,000 tested, 2% active. AID 485344, 2010; in the data active means inhibition above about 30%; inactive means below that, where a call was filed; further: 0% is about no effect
#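 Calcium flux kinetic readout in an inducible HEK293 TREx D2 line plated overnight at 30 C. After 180 s compound exposure, an EC80 dopamine challenge follows with another 180 s kinetic read to detect antagonism.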
# D2 PAM-2 = Beta-Arrestin HTS for Positive Allosteric Modulators of the Human D2 Dopamine Receptor: Potentiators | D(2) dopamine receptor (Homo sapiens), P14416 | DiscoveRx D2 beta-arrestin cells, luminescence, 90 min; 100% = 57 uM dopamine signal | potentiation, % (no concentration beside the values) | 360,000 tested, 0.23% active | AID 624464, 2012; in the data active means potentiation above about 50%
#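 D2 cells co-treated with compound plus 50 nM dopamine (EC20) for 90 min at 37 deg C to detect potentiation. Beta-arrestin recruitment was read as enzyme-fragment luminescence after 1 h at ambient temperature. Full response was set by 57 uM dopamine.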
# D2 ag-1 = Beta-Arrestin HTS for Positive Allosteric Modulators of the Human D2 Dopamine Receptor: Agonists; D(2) dopamine receptor (Homo sapiens), P14416; DiscoveRx PathHunter D2 beta-arrestin, luminescence, 90 min; 100% = 57 uM dopamine signal; activation, % (no concentration beside the values); 360,000 tested, 0.084% active; in the data active means activation above about 40%
#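 Agonist mode: compounds alone added to overnight-plated D2 PathHunter cells for 90 min at 37 C, with 57 uM final dopamine (EC100) defining full response. Beta-arrestin recruitment detected by chemiluminescent reagent, read after 1 h at ambient temperature.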
# D2 ag-2 = HTS Assay for Allosteric Agonists of the Human D2 Dopamine Receptor: Primary Screen for Agonists; HEK293 T-REx D2 cells, calcium flux agonist mode; D(2) dopamine receptor (Homo sapiens), P14416; 340,000 tested, 0.53% active; activation, % at 2 µM;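 active means activation over 3 SD above normal in the single-dose calcium agonist read, cut at about 30% in these data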; further: 0% is about no effect
#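 Tetracycline-induced HEK293 T-REx cells with force-coupled D2 receptor, plated overnight at 30 C, loaded with no-wash calcium dye. After a 10 s baseline, compound was pin-added and calcium flux read kinetically for 180 s; calcium rises flagged agonists.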
# An asterisk follows results filed as active; ? = inconclusive; · = no result shown.
SMILES,D2 PAM-1,D2 antagonist,D2 PAM-2,D2 ag-1,D2 ag-2
CSCCC(NC(=O)c1ccccc1)C(=O)NCCc1ccc2c(c1)OCCO2 (configuration not stated),-10,66*,-28,1,0
CC(=O)c1c(OCC(=O)O)ccc2c(C)cc(=O)oc12,-12,47*,-11,-2,1
COc1ccc(S(=O)(=O)NC2CCSc3ccccc32)cc1NC(C)=O (configuration not stated),16,-2,-4,-1,0
CCCCCn1cnc2c(=S)nc(N)[nH]c21,8,49*,-6,2,2
O=C(Cn1c(=O)nc(-c2ccccc2)c2cc(Cl)ccc21)NCCCc1ccccc1,8,·,·,·,0
O=S1(=O)CC(N2CCN(c3ncccn3)CC2)CN1Cc1ccc(F)cc1 (configuration not stated),·,·,-3,-3,·
Cc1ccc2oc(-c3cc(NC(=O)c4ncn[nH]4)ccc3O)nc2c1,31*,13,3,-1,1
Cc1ccc2c(c1)C1CN(C)CCC1N2C(=O)c1ccccc1NS(=O)(=O)c1ccc(F)cc1 (configuration not stated),1,-10,-1,-1,0
O=S(=O)(NCCc1cn2ccccc2n1)c1ccc(-c2ccccc2)cc1,2,1,-5,1,0
C=CCN(CC=C)CC(O)CN(c1cc([N+](=O)[O-])ccc1OC)S(=O)(=O)c1ccccc1 (configuration not stated),-25,66*,-18,0,1
CCc1cc(=O)oc2c(CN3CCN(C)CC3)c(O)c(Cl)cc12,35*,2,8,4,0
CSc1cccc(NC(=O)Cn2c3ncccc3c(=O)n2-c2ccc(C)cc2)c1,3,·,·,·,0
O=C1c2ccc([N+](=O)[O-])cc2S(=O)(=O)N1Cc1ccccc1,20,16,72*,?,-1
Cc1sc2ncnc(N3CCCCC3)c2c1C,16,18,-1,-2,0
COc1cc(NC(=O)CSc2nc(C)c(C)c(C)n2)cc(OC)c1,6,48*,-2,-3,-1
CC(=O)c1ccc2c(c1)C1C=CCC1C(c1ccncc1)N2 (configuration not stated),2,7,86*,6,7
COc1cc(/C=N/NC(=O)c2c(-c3ccccc3)noc2C)cc(OC)c1OC,-21,56*,8,7,-2
Cc1cccc(NC(=O)CCS(=O)(=O)c2ccc3c(c2)NC(=O)CS3)n1,-3,39*,-6,0,0
Cc1cccc(NC(=O)Cn2c(=O)nc(-c3ccccc3)c3ccccc32)c1C,2,·,·,·,1
O[Si](CCCN1CCCCC1)(c1ccc(F)cc1)C1CCCCC1 (configuration not stated),-27,124*,-26,-3,1
CC(C)c1ccc(S(=O)(=O)N2CCN(Cc3cccc(F)c3)CC2)cc1,1,·,·,·,1
O=C(NCCc1ccc(Cl)cc1)c1c2c(nc3ccccc13)C(=O)N(C1CCCCC1)C2,-4,·,·,·,1
NC(=O)c1c(NC(=O)c2nc(SCc3ccccc3F)ncc2Cl)sc2c1CCCC2,5,·,·,·,0
c1ccc(SCCOCCN2CCc3ccccc3C2)cc1,-20,75*,-12,-7,0
Nc1ccc(C(=O)OCc2nc3ccccc3s2)cc1,·,·,-3,-2,·
SMILES,D2 PAM-1,D2 antagonist,D2 PAM-2,D2 ag-1,D2 ag-2
COc1ccc2c(c1)C=C(CN1CCN(Cc3ccccc3C)C(CCO)C1)CO2 (configuration not stated),-20,58*,-25,4,-1
Cc1cccc(-n2c(C)cc(C(=O)C(=O)Nc3ccccc3F)c2C)c1C,·,·,·,·,0
COc1ccc(NS(=O)(=O)c2cc(Br)cc3c2N(C(C)=O)CC3)cc1,-34,63*,-13,-18,0
Cc1cccc(N2CCN(C(=O)c3cc4c(=O)n(C)c5ccccc5c4s3)CC2)c1C,-10,·,·,·,0
COc1ccc2c(c1)c1c(c(=O)n(-c3ccccc3)c(=O)n1CC(=O)Nc1ccc(F)cc1)n2C,-10,·,·,·,·
CCOC(=O)C1C(=O)Nc2nc(C)nn2C1c1ccccc1 (configuration not stated),5,42*,-13,-2,1
CSc1ccccc1NC(=O)Nc1cccc(Cl)c1,-20,36*,-11,-1,1
CSCCC(NC(=O)OC(C)(C)C)C(=O)Oc1ccc2c(=O)c(-c3ccc4c(c3)OCCO4)coc2c1 (configuration not stated),10,33*,-5,-5,0
S=C1SCN(Cc2ccccn2)CN1Cc1ccco1,-4,36*,-4,2,1
COc1ccccc1N1CCN(C(=O)c2cc3c(=O)oc4ccccc4c3s2)CC1,8,·,·,·,-2
Oc1oc(-c2ccccc2)nc1C=NCc1ccncc1,5,31*,-13,-3,1
OC(CCN1CCCCC1)(c1ccccc1)C1CCCCC1 (configuration not stated),-25,46*,-38,-4,-1
COC(=O)c1ccc(NC(=O)CC2C(=O)N(c3ccccc3)C(=O)N2Cc2cccs2)cc1 (configuration not stated),-11,·,·,·,0
C/C=C(/C)C(=O)OC1CC(C)(C)C[C@H]2C3=CC[C@@H]4[C@@]5(C)CCC(O[C@@H]6O[C@@H](C(=O)O)[C@@H](O)C(O[C@@H]7OC[C@H](O)[C@@H](O)[C@@H]7O[C@@H]7OC(CO)C(O)[C@@H](O)[C@@H]7O)C6O[C@@H]6OC(CO)C(O)C(O)C6O)[C@@](C)(CO)[C@@H]5CC[C@]4(C)[C@]3(C)CC(O)[C@@]12CO (some centres not stated),·,·,-21,13,·
O=C(COC(=O)c1ccc(F)cc1F)NC1CC1,2,31*,-3,-3,0
C=CCC1=C/C(=C\c2c(N)n3nc(CC(=O)N4CCCC4)sc3nc2=O)C=C(OC)C1=O,-5,2,-2,-5,40*
c1ccc2c(c1)nnn2-c1ncnc2sc3c(c12)CCCC3,11,31*,-7,0,1
CCOC(=O)C1CCCN(S(=O)(=O)c2ccc(N3CCCCS3(=O)=O)cc2)C1 (configuration not stated),5,·,·,·,2
CCCNC(=O)Cn1cc(S(=O)(=O)N2CCCC2)c(S(=O)(=O)N2CCCC2)c1,-3,37*,-11,-6,0
Cc1ccc(C)c(N2CCN(CCCNC(=O)Cn3cccc3C(=O)c3ccccc3)CC2)c1,-46,41*,-26,-2,0
O=c1[nH]c(-[n+]2ccccc2)c(/C=N/NC([S-])=Nc2ccccc2)s1,6,15,-9,-1,30*
Cc1sc2ncnc(NCC(c3ccco3)N3CCCC3)c2c1C (configuration not stated),-8,32*,-26,-4,-2
CCOC(=O)C1(CC2CCCCO2)CCN(C(=O)Nc2ccc(C(=O)OC)cc2)CC1 (configuration not stated),-11,32*,-5,-4,0
COc1ccc(-c2noc(CSc3nnc(-c4ccncc4)n3-c3ccc(C)cc3)n2)cc1,-3,·,·,·,3
Cc1cc(F)ccc1S(=O)(=O)N1CCCOC1CNC(=O)C(=O)NCCN1CCOCC1 (configuration not stated),3,5,14,3,2
CCOc1cc(CNc2ncnc3nc[nH]c23)ccc1OC,-12,38*,-2,-4,-1
COc1ccc(CN2Cc3cccc4c3[C@@H](CC2=O)[C@H](O)[C@H](O)C4)cc1,-4,-18,0,-1,0
